# From PubChem BioAssay AID652105 (National Center for Advancing Translational Sciences (NCATS), 2013)
# The campaign covered roughly 330,000 compounds. About 4,100 (1.2%) were called active. Another 2% or so got no clear call; they are omitted. This is one part of a sample in which actives are shown more often than they occur. The calls were made as follows: active = max response of -50% or lower; inconclusive = between -30% and -50%; inactive = -30% or higher.
# Target: Phosphatidylinositol 5-phosphate 4-kinase type-2 alpha (Homo sapiens) (UniProt P48426)
# Sequence (P48426 whole entry, looked up): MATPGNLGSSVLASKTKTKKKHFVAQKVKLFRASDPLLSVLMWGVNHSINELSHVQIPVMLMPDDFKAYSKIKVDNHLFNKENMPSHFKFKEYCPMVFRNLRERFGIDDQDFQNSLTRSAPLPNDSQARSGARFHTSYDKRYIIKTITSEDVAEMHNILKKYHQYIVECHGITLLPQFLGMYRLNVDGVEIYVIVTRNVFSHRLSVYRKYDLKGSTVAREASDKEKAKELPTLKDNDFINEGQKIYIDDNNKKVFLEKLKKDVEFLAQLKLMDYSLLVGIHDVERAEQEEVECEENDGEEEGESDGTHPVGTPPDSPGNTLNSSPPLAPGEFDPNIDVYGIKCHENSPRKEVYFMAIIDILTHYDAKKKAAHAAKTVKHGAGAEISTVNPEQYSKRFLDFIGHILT
# Assay: qHTS for Inhibitors of phosphatidylinositol 5-phosphate 4-kinase (PI5P4K); also: value at the top dose of about 77 µM
# Details: PI5P4Kalpha enzyme, ADP-Glo luminescence, 60 min; hits give low values
# In short: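 Luminescence from ADP-Glo served as readout of PI5P4Kalpha activity in a qHTS format. Reaction: enzyme, substrate, compound, ATP at 5 microM final, 60 min at RT.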
# % is scaled to controls: 0 for no effect and ±100 for the full control effect.
row,Compound,max response
1,O=C(NC(Cc1ccccc1)C(=O)N1CCCC(C(F)(F)F)C1)c1ccccc1 (centres undefined),11.8% (inactive)
2,CC(C)Cc1ccc(-c2cc3nc(NCc4cccc(Cl)c4)ccn3n2)cc1,47.1% (inactive)
3,Cc1nc(C(F)(F)F)ccc1C(=O)N1CCC1(C)C(=O)NS(=O)(=O)c1ccccc1Cl (centres undefined),-2.74% (inactive)
4,COc1cc(NC(=O)COc2ccccc2Cl)ccc1NC(=O)C(C)C,-11.3% (inactive)
5,CCc1nnc(NS(=O)(=O)c2ccc(NC(=O)c3cccc(OC(F)(F)C(F)F)c3)cc2)s1,-19.6% (inactive)
6,Cc1cc(Br)cn2c(Cc3ccccc3C(F)(F)F)c(C3CCCCC3)nc12,10.4% (inactive)
7,COc1ccc(Br)c(Cn2c(C)c(C(=O)NCc3cccs3)sc2=O)c1,0.248% (inactive)
8,CCOC(=O)[C@]12CCCC=C1N(CCC1=CCCCC1)C(=O)[C@H](CC(=O)NCCCCc1ccccc1)C2,0.467% (inactive)
9,O=C1[C@H]2[C@@H](c3ccc(C(F)(F)F)cc3)N[C@]3(CCCN(Cc4ccc(Cl)cc4)C3=O)[C@H]2C(=O)N1Cc1ccccc1,6.21% (inactive)
10,CCc1nc2ccc(C(=O)N(C)CCN(C)C)cn2c1N(CC)CCOC,2.65% (inactive)
11,O=C(Cc1cccs1)N(CC1CCCO1)C1(C(=O)NC2CCCCC2)CCCCC1 (centres undefined),-55.8% (active)
12,C=CCNC(=O)CSc1nc2sc(C)c(C)c2c(=O)[nH]1,-2.42% (inactive)
13,O=C(NCc1ccccc1)C1c2ccccc2OCC(=O)N1CCCN1CCOCC1 (centres undefined),0.215% (inactive)
14,CCCc1[nH]nc2c1C(c1ccc(OC)c(Cn3nc(C)c(Br)c3C)c1)C(C#N)=C(N)O2 (centres undefined),-0.298% (inactive)
15,C1=C(N2CCOCC2)/C(=C/c2nc3ccccc3[nH]2)CC1,-77.5% (active)
16,CCN(CC)c1ccc(C(=O)N/N=C/c2ccc(N3CCOCC3)cc2)cc1,-1.97% (inactive)
17,CCCOc1ccc(C2C(C(=O)c3ccc(C)o3)=C(O)C(=O)N2CCCn2ccnc2)cc1 (centres undefined),-23% (inactive)
18,FC(F)(F)C1CCCN(c2nsc3ccccc23)C1 (centres undefined),-91.2% (active)
19,O=C1CSC(=S)N1/N=C/c1ccc(O)c([N+](=O)[O-])c1,-104% (active)
20,CC(CNC(=O)Cn1cnc2c(OCc3ccccc3)ncnc21)c1ccccc1 (centres undefined),2.34% (inactive)
21,CCCc1ccc(C(O)c2ncc(-c3cccc(OC)c3)[nH]2)cc1 (centres undefined),14% (inactive)
22,O=c1oc(/C=C/c2ccccc2)nc2ccccc12,8.43% (inactive)
23,Cc1cc(C(=O)N/N=C/c2ccc(O)c([N+](=O)[O-])c2)c(C)n1-c1ccc(F)cc1,-71% (active)

row,Compound,max response
1,O=C1CCCC(O)=C1N=Nc1ccc2ncsc2c1,-66.1% (active)
2,Cn1c(Nc2ccc(F)cc2)nc2cc(-c3ccsc3)sc2c1=O,-0.288% (inactive)
3,CCC(c1nnnn1Cc1ccco1)N(CCc1ccccc1)Cc1cc2ccc(OC)cc2[nH]c1=O (centres undefined),-64.1% (active)
4,CC1Cc2[nH][nH]c(=O)c2C(C2CC2)O1 (centres undefined),6.96% (inactive)
5,COC(=O)c1ccc2nc(-c3ccc(Cl)cc3)c(Cc3cccc(F)c3)n2c1,7.01% (inactive)
6,COc1cccc(CNS(=O)(=O)c2ccc3c(c2)CC(C)N3C(C)=O)c1 (centres undefined),-2.98% (inactive)
7,C=CCSc1nc2c(c(=O)[nH]c(=O)n2C)n1Cc1ccccc1,7.13% (inactive)
8,CCN(CC)C(=O)CSC(Nc1cccc(F)c1)=C(C#N)C#N,-66.7% (active)
9,Cc1cc(NC(=O)COc2ccc([N+](=O)[O-])cc2)no1,-7.69% (inactive)
10,Cc1cc(C)n2c(NCc3ccccc3)c(CC(C)C)nc2n1,-0.19% (inactive)
11,COc1ccc(NC(=O)CNC(=O)Cc2ccccc2)cc1OC,-2.31% (inactive)
12,CCCCn1nnnc1C(c1ccccc1)N1CCN(c2ccccc2OC)CC1 (centres undefined),1.03% (inactive)
13,COC(=O)[C@@]12C[C@@H](CC(=O)NCc3cccc(C(F)(F)F)c3)C(=O)N(Cc3ccco3)C1=CCC(C)(C)C2,-1.12% (inactive)
14,CCC(c1nnnn1-c1ccc2c(c1)OCCO2)N1CCN(c2ccc(C(F)(F)F)cn2)CC1 (centres undefined),-0.412% (inactive)
15,CC(CNC(=O)c1ccc(Br)o1)NC(=O)c1ccc(Br)o1 (centres undefined),-54.6% (active)
16,CC1=NN(c2ccccc2)C(=O)C1C(=O)c1ccc([N+](=O)[O-])cc1 (centres undefined),0.85% (inactive)
17,O=C(Cn1cnc2c(OCc3ccccc3)ncnc21)NCCCn1ccnc1,1.01% (inactive)
18,O=[N+]([O-])c1ccc(C=NN=Cc2ccc([N+](=O)[O-])cc2)cc1,-4.59% (inactive)
19,O=C1NC[C@H](CCCCN2C[C@H](Cc3ccc(O)cc3)N(CCc3ccccc3)C(=O)C2=O)N(CCc2ccccc2)C1=O,-2.29% (inactive)
20,N#Cc1c(N2CCCCC2)nc(N)c2c(N)nc(SCC(=O)O)cc12,-86.9% (active)
21,CCC(C(=O)Nc1c(C)cccc1C)n1c(-c2cc(C)cs2)nc2ccccc21 (centres undefined),0.0253% (inactive)
22,Cn1nnnc1SCC(=O)Nc1nc2ccccc2s1,5.87% (inactive)
23,O=C(O)c1ccccc1/C=N/Nc1ccc(S(=O)(=O)Nc2ccc(Cl)cc2)cc1[N+](=O)[O-],-7.22% (inactive)

row,Compound,max response
1,O=C(Cc1ccc([N+](=O)[O-])cc1)N/N=C/c1ccco1,-5.81% (inactive)
2,COC(=O)[C@@]12C[C@@H](CC(=O)N3CCC(c4ccccc4)CC3)C(=O)N(Cc3ccccc3)C1=CCC(C)(C)C2,3.29% (inactive)
3,CCCc1c(-c2ccccc2F)ncn1Cc1ccccc1OC,4% (inactive)
4,CCC(c1nnnn1Cc1ccco1)N(CCc1ccccc1)Cc1cc2cccc(C)c2[nH]c1=O (centres undefined),-1.38% (inactive)
5,O=C(NCc1cccnc1)c1cc(C2CCCN(C(=O)CCCc3ccccc3)C2)on1 (centres undefined),1.02% (inactive)
6,CCn1c(SC)nc(O)c(C(c2ccc(OC)c(O)c2)c2c(O)nc(SC)n(CC)c2=O)c1=O,-12.5% (inactive)
7,NC(=O)CCN1CCN(S(=O)(=O)/C=C/c2ccccc2)CC1,0.132% (inactive)
8,COCCCNC(=O)c1ccc(-c2c(C)noc2C)c2ccoc12,-2.64% (inactive)
9,CCC(c1nnnn1Cc1ccco1)N(Cc1cc2cc(OC)ccc2[nH]c1=O)C1CCCCC1 (centres undefined),-18.4% (inactive)
10,CCCCNC(=O)CN1C(=O)NC(Cc2ccccc2)(Cc2ccccc2)C1=O,0.277% (inactive)
11,S=c1[nH]nc(NCCc2ccccc2)s1,-73.1% (active)
12,CCOC(=O)c1ccc(COC(=O)c2cc(=O)[nH]c3ccccc23)o1,0.0752% (inactive)
13,Cc1ccc2[nH]cc(CCCN3C(=O)c4ccccc4C3=O)c2c1,-7.36% (inactive)
14,COC(=O)C[C@H]1C=C[C@H](NC(=O)c2ccc(F)cc2)[C@@H](CO)O1,-0.944% (inactive)
15,CC1(C)Cc2c(C#N)c(SCc3nc4ccccc4[nH]3)nc(N3CCOCC3)c2CO1,2.17% (inactive)
16,O=C1/C(=C/c2ccc(F)cc2)SC(=S)N1CCCC(=O)N1CCCCC1CCO (centres undefined),0.801% (inactive)
17,C[C@H]1CN(c2ccc(Br)cc2)C(=O)[C@@H]1CC(=O)Nc1ccc(Br)cc1,-1.71% (inactive)
18,CC(=O)c1cccc(-c2cnc3c(NC=O)cc(-c4ccc(N5CCN(C)CC5)cc4)cn23)c1,-0.912% (inactive)
19,CCOC(=O)/C(N=Nc1cc(C(=O)O)cc(C(=O)O)c1)=C(\O)CCl,-52.4% (active)
20,COc1ccc(CCCc2nnc(SCc3nc4ccccc4c(=O)[nH]3)n2C)cc1,-92.1% (active)
21,Cc1nn(-c2ccc([N+](=O)[O-])cc2)c(N)c1-c1ccccc1,-3.48% (inactive)
22,CCNC(=O)c1cc2c(c(-c3cccc(-c4cncnc4)c3)n1)[C@H](CCO)N(C(C)=O)C2,1.34% (inactive)
23,CC(Sc1ccc(S(=O)(=O)N2CCN(C)CC2)cn1)C(=O)NC1CCCC(C)C1C (centres undefined),0.777% (inactive)

row,Compound,max response
1,COc1ccc(C(O)C(O)(C(=O)OC(C)C)c2ccc(C)cc2)cc1 (centres undefined),-0.92% (inactive)
2,CC1(C(=O)NCc2cccc3ccccc23)CCN1Cc1ccc(-c2ccccc2)o1 (centres undefined),25.6% (inactive)
3,Cc1ccc(C(=O)N2CCCc3ccccc32)c(Cl)c1,0.412% (inactive)
4,O=C(O)c1cc([N+](=O)[O-])c(Nc2cccc3ccccc23)c([N+](=O)[O-])c1,-64.5% (active)
5,O=c1ccc2c(-c3ccccc3S(=O)(=O)O)c3ccc(O)c(O)c3oc-2c1O,-99.8% (active)
6,CN(Cc1ccccc1F)c1cc2c(c3c1ccn3C)C1CCC2O1 (centres undefined),-0.125% (inactive)
7,CCOC(=O)[C@]12CCCC=C1N(CCC1=CCCCC1)C(=O)[C@H](CC(=O)N1CCCCC1)C2,-3.48% (inactive)
8,O=C(Nc1ccc(S(=O)(=O)N2CCOCC2)cc1)C1CCN(S(=O)(=O)c2ccc(Cl)cc2)CC1,11.3% (inactive)
9,c1ccc(-c2cc(-c3ccccc3)[nH]n2)cc1,-6.2% (inactive)
10,COC(=O)c1c(C)[nH]c(C)c1-c1ccc([N+](=O)[O-])cc1,8.82% (inactive)
11,CN1OC[C@@H]2CN(C(=O)c3cccnc3)[C@H](c3ccc(N4CCCCC4)cc3)C[C@@H]21,-1.25% (inactive)
12,CN1OC[C@@H]2CN(S(=O)(=O)c3cccc4ccccc34)[C@H](c3ccc(N4CCCCC4)cc3)C[C@@H]21,7.24% (inactive)
13,O=C1CSC(=S)N1c1ccc(O)cc1,-3.72% (inactive)
14,COc1ccc(CCNC(=O)CN(c2ccccc2)S(=O)(=O)c2ccccc2)cc1,-3.29% (inactive)
15,Cc1cc(O)ccc1-c1cc(C(=O)NCc2cc(C(F)(F)F)cc(C(F)(F)F)c2)[nH]n1,-3.12% (inactive)
16,O=C(COC(=O)c1ccccc1O)NCc1ccco1,-51.6% (active)
17,O=S(=O)(c1ccc(NC(=S)NN=C(C2CC2)C2CC2)cc1)N1CCOCC1,-67.5% (active)
18,O=C(c1ccc(Cl)s1)N(Cc1nnc(-c2ccccc2Cl)o1)C1CC1,3.41% (inactive)
19,CC(C)Cn1c(SCC(=O)Nc2ccc(Cl)cc2F)nc(O)cc1=O,3.57% (inactive)
20,COc1ccc(-c2cc3ccc(OCc4nn[nH]n4)cc3oc2=O)cc1,-28.7% (inactive)
